# The list is not random: actives were taken first. Their share in the collection is about 4.1%.
# ssDAF12 agonist: S. stercoralis DAF-12 nuclear receptor activators, primary screen, cell-based, luminescence, HEK293, GRIP1 co-expression, lit1-tk-luc. HEK293 ssDAF-12/GRIP1 lit1-tk-luc reporter; % of 3 µM dafachronic acid response. Nuclear hormone receptor DAF-12 (Strongyloides stercoralis). hit rate 1% among 370,000. activation, % at 6.8 µM;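 active means activation above the mean over all tested compounds plus 3 SD, cut at about 0.9% in these data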
# hgDAF-12 ag: H. glycines DAF-12 receptor agonists, primary screen, cell-based, luminescence, HEK293, GAL4 fusion, UAS-luciferase; HEK293 GAL4-hgDAF12 UAS-luciferase reporter, agonist luminescence; normalized to butyrate control; hit rate 1.8% among 370,000; AID 687014, 2013; activation, % at 6.8 µM;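 active means activation above a cutoff set at the mean of all screened compounds plus 3 SD, cut at about 10% in these data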
# hcDAF-12 act: H. contortus DAF-12 nuclear receptor activators, primary screen, cell-based, luminescence, HEK293, lit1-tk-luc reporter. HEK293 hcDAF-12 lit1-tk-luc reporter; 0% DMSO, 100% Δ7-dafachronic acid. activation, % at 6.8 µM. hit rate 1.4% among 370,000. AID 652067, 2013;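 active means activation above the mean of all tested compounds plus 3 SD, cut at about 5.5% in these data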
# DAX1 inh-1: DAX1 (NR0B1) inhibitors on StAR promoter, primary screen, cell-based, luminescence, SF-1 (NR5A1), full-length DAX-1; inhibition, % at 6.8 µM; AID 652010, 2013; HEK293T StAR-luciferase reporter, SF-1/DAX-1 repression relief; hit rate 1.1% among 370,000;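 active means inhibition above the mean over all tested compounds plus 3 SD, cut at about 3.6% in these data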;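 further: higher inhibition means more luminescence from relief of DAX-1 repression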
# DAX1 inh-2: DAX1 (NR0B1) inhibitors, primary screen, cell-based, HEK293, Gal4-DAX1, luciferase luminescence. HEK293 Gal4-DAX1 luciferase reporter. inhibition, % at 6.75 µM. hit rate 0.99% among 340,000. AID 504766, 2011;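 active means inhibition above the mean over all tested compounds plus 3 SD, cut at about 4.2% in these data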;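 further: inhibition shows as a rise in luminescence from relieved DAX1 repression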
# Target sequence (P51843 207-470 limits assumed): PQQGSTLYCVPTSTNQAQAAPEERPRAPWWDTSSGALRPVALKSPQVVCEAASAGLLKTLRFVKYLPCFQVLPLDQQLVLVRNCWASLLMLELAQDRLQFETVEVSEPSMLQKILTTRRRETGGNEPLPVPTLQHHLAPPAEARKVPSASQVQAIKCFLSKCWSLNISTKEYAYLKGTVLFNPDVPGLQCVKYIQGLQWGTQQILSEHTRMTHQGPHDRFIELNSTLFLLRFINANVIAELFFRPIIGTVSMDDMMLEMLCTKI
# Hits are given with their value; n = inactive; x = no result given.
SMILES,ssDAF12 agonist,hgDAF-12 ag,hcDAF-12 act,DAX1 inh-1,DAX1 inh-2
COc1ccc(-c2csc(N)n2)cc1F,n,n,n,n,4.8
Nc1nc2c(ncn2[C@@H]2O[C@H](C(=O)NCCc3c[nH]c4ccccc34)[C@@H](O)[C@H]2O)c(=O)[nH]1,n,n,n,n,x
O=C(COc1cccnc1[N+](=O)[O-])N1CCC(Cc2ccccc2)CC1,n,n,n,n,n
O=C(COc1ccc(Cl)cc1Cl)c1ccc[nH]1,n,n,n,n,8.0
CC(=Cc1ccccc1)C=C1SC(=S)N(CCCC(=O)Nc2ccc(C(=O)O)cc2)C1=O,n,n,n,4.2,x
O=C(CSc1ccc(Cl)cc1)Nc1ccc(N2CCN(c3ccccc3)CC2)c(F)c1,n,n,n,n,n
Brc1ccc2[nH]c3c(c2c1)CCC3,n,n,n,n,n
CSc1nnc(CCNC(=O)OC(C)(C)C)o1,n,n,n,n,4.5
CC(=O)NCCC(=O)Nc1nc(-c2c[nH]c3ccccc23)cs1,n,n,n,n,n
CC(=O)Nc1ccc(C(=O)Nc2ccc(S(=O)(=O)N3CCOCC3)cc2)cc1,n,n,n,n,n
COc1cccc(NC(=O)COC(=O)c2sccc2C)c1,n,13.1,6.4,3.7,6.2
CCOCCCNC(=O)Cn1cc2c(n1)-c1c(oc(C(=O)N3CCCC3)c1C)CC2,n,n,n,n,4.7
O=C(Nc1nnc(-c2ccco2)o1)C1CCCCC1,n,n,n,n,n
Cc1ccccc1/C=C/c1nc2ccccc2c(=O)[nH]1,n,11,n,n,n
CC(C)CN1CN2CCc3ccccc3C2CS1(=O)=O (centres undefined),n,n,n,n,x
CC(C)C[C@H](NC(=O)C1CCCC1)C(=O)N1CCC[C@H]1C(=O)NCc1ccccc1,n,n,n,n,x
CCC1CCc2c([nH]c3ccccc3c2=O)O1 (centres undefined),n,n,n,n,n
CC(C)[C@H](NC(N)=O)C(=O)NNC(=O)COc1cccc(C(F)(F)F)c1,n,n,n,n,6.5
O=C(CNC(=S)N(CCCN1CCOCC1)Cc1cccs1)N1CCCCCC1,n,n,n,n,n
COc1cc(C)ccc1Oc1ccc([N+](=O)[O-])cc1,n,n,n,n,n
CCC(C)(C(=O)NC1CCCCC1)N(C)C(=O)c1ccccn1 (centres undefined),n,n,6.1,n,n
CCOC(=O)N1CCN(C(=O)CSc2ccc3nnc(-c4cccnc4)n3n2)CC1,n,n,n,n,n
CC(NC(=O)c1cc2ccccn2n1)c1ccccc1 (centres undefined),n,n,n,n,x
O=C(CC1C(=O)OCN1C(=O)OCc1ccccc1)OCC(=O)c1ccccc1 (centres undefined),n,n,n,n,4.9
CCCN1CCS(=O)(=O)N(Cc2cn(Cc3ccc(C)cc3)nn2)C(C(=O)OC)C1 (centres undefined),n,n,n,n,x
SMILES,ssDAF12 agonist,hgDAF-12 ag,hcDAF-12 act,DAX1 inh-1,DAX1 inh-2
CCOC(=O)[C@@]12CCCC3=C1N(CCC3)C(=O)[C@H]2CC(=O)N1CCN(C(=O)C2CC2)CC1,n,n,n,n,x
CCn1ncc(/C=N/NC(=O)c2ccc3c(c2)OCO3)c1C,n,11.7,n,n,n
C=CCc1ccc(OCCCOc2ccc(C)c(C)c2)c(OC)c1,n,n,n,n,n
CC(C)CN(CCCNC(=O)CN1C(=O)CSc2ccc(S(=O)(=O)N3CCOCC3)cc21)CC(C)C,0.9,n,n,n,n
COc1ccccc1-c1cc(=O)c2c(O)ccc([N+](=O)[O-])c2o1,n,n,n,n,n
CN1C(=O)C[C@@](C#N)(C(=O)N2CCOCC2)[C@H]1c1ccccc1,n,n,n,n,x
CCN1CCN(C(=O)C2=CC(c3ccc(OC)cc3)=NS(=O)(=O)N2C)CC1,n,n,n,n,n
CCn1cc(C(=O)NCCCN2CCN(C)CC2)c(=O)c2cc(S(=O)(=O)N3CCc4ccccc4C3)ccc21,1.5,n,n,n,n
CSCCC(NC(=O)OCc1ccccc1)C(=O)NC(Cc1c[nH]c2ccccc12)C(=O)O (centres undefined),n,n,n,n,x
CC(=Nc1ccc(O)cc1)c1sc2ccccc2c1O,n,11.6,n,n,n
COc1ccc(CNC(=O)C[C@@H]2C[C@H]3c4cc(NC(=O)NC5CCCC5)ccc4O[C@H]3[C@H](CO)O2)cc1,n,n,n,n,n
Nc1ccc2ccccc2c1N=Nc1ccccc1,1.3,n,n,n,n
CCO[C@H]1OC(C(=O)NC2CC2)=C[C@@H](C2CCCCC2)[C@@H]1CCCO,n,n,n,n,n
COc1cccc(C(=O)NNC(=O)c2ccc3ccccc3c2O)c1,1.6,n,n,n,n
O=c1ccccn1CCOc1ccc(Cl)cc1,n,n,n,n,n
O=C(Nc1cc(Oc2ccc(Cl)cc2)cc([N+](=O)[O-])c1)c1ccco1,n,n,5.6,n,n
C/C(=N/NC(=O)c1cccs1)c1ccc(NC(=O)COc2ccc(Cl)cc2)cc1,n,12,n,n,4.7
Cc1ccc2c3c(c(SCC(=O)Nc4nonc4C)nc2c1)CCCC3,n,11,n,n,n
CCN(CC)CCCNC(=O)CCC(=O)Nc1ccc2nc(N3CCCCC3)cc(C)c2c1,n,n,n,n,6.7
CC(C)CC(=O)N/C(N)=N/c1nc2ccccc2o1,n,n,n,n,5.3
CCc1nc2c(OCc3ccccc3C)cccn2c1N(C)C(=O)c1ccc(C)cc1,n,n,n,n,x
CCOc1ccc(NC(=O)c2ccccc2O)cc1,n,12,n,n,n
C[C@H]1COc2cc(Br)ccc2S(=O)(=O)N1Cc1cn(CCC2OCCO2)nn1,n,n,n,n,x
CCc1ccc2nc(N)sc2c1,n,10.8,n,n,6.4
Cc1cccc(OCC(=O)Nc2cc(C)c(C)cc2O)c1,n,n,n,n,n
O=C(Nc1ccccc1[N+](=O)[O-])NC1CCCCN(Cc2ccc(Cl)cc2)C1=O (centres undefined),n,n,n,n,x
COc1ccccc1N1CCN(/N=C/c2ccc(C(=O)O)cc2)CC1,n,10.8,n,n,n
N#Cc1ccccc1NC(=S)NC(=O)C1CCC1,n,n,n,n,4.3

# Assay outcomes deposited in PubChem by The Scripps Research Institute Molecular Screening Center.
